MCF10A rerep: induces DNA re-replication in MCF 10a normal breast cells. MCF 10A DNA re-replication, Hoechst nuclear intensity, 48 h. Potency, µM (series often up to 46.1 µM), usual class: activators. 2.9% of 350,000 active; further: nearly all actives have a fitted effect of over 50% in size
Chronic BCR inh: blocks chronic active B-cell receptor signaling | ABC-DLBCL IkBa-CBG/CBR reporter, luminescence ratio, 4 h | Potency, µM (titrated, usually from 46.1 µM), most hits filed as inhibitors | 0.05% of 340,000 active | AID 493014; active means well fitted inhibition curve with a large enough effect in the signal ratio, with a control signal flat, not every such curve was filed as active; inconclusive means small, poorly fitted or top-dose-only effect, or effect the other way, or a change in a side signal; the % refers to the signal ratio
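Compounds up to 46 uM were incubated four hours with TMD8 cells whose green CBG68 luciferase is fused to IkappaBalpha; red CBR luminescence normalised the signal, and concentration-effect curves were fitted to fusion, red and ratio data.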
SW480 rereplic: induces DNA re-replication in SW480 colon adenocarcinoma cells; SW480 DNA re-replication, Hoechst DNA content imaging, 48 h; Potency, µM (doses to about 46.1 µM), usual class: activators; 1.8% of 340,000 active; further: nearly all actives have a fitted effect of over 55% in size
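Compounds, transferred as 23 nL by pin tool, were incubated with cells for 48 hr; DNA content per nucleus was then quantified by Hoechst staining and fluorescence plate imaging.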
VP16 counter: inhibits Gal4-VP16 luciferase reporter, ROR gamma counter-screen | Potency, µM (series often up to 53.6 µM), actives largely listed as inhibitors | 3.5% of 310,000 active | Drosophila S2 Gal4-VP16 UAS-luciferase, luminescence, 20 h;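 further: Gal4-VP16 expression switched on by copper sulfate through the metallothionein promoter; nearly all actives have a fitted effect of over 50% in size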
Giardia kill: Giardia lamblia killing | Giardia lamblia trophozoite viability | 0.15% of 340,000 active | activity change, % at 7.66 µM, hits read low; in the data active means activity change below about -80%; inconclusive means between about -30% and that limit;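 further: parasites exposed to compound for two days anaerobically before the ATP read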
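Killing of trophozoites was scored by loss of ATP luminescence after a 48 hrs anaerobic exposure to compounds at 37 deg C, using 100 cells per well.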
RORgamma inh: inhibitors of mouse ROR gamma transcriptional activity; Drosophila S2 Gal4-RORgamma UAS-luciferase reporter, 20 h; Potency, µM (highest dose often 53.6 µM), actives largely listed as inhibitors; 5.4% of 310,000 active; AID 2551; further: nearly all actives have a fitted effect of over 60% in size
Target sequence (P51450 whole entry, looked up, the tested form may be a part): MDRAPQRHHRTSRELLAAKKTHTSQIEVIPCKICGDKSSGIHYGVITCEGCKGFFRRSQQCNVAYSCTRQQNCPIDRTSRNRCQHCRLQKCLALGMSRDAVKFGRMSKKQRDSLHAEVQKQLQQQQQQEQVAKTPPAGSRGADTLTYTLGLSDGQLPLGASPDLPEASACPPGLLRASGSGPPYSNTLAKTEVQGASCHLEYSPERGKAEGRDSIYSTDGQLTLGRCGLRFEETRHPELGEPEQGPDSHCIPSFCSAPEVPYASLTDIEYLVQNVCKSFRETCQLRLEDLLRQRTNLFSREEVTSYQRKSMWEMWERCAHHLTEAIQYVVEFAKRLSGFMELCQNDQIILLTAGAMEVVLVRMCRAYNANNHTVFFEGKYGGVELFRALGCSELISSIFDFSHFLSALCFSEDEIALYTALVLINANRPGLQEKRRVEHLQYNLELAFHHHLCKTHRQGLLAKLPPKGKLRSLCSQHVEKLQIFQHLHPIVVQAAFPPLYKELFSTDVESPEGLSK
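A Gal4/UAS one-hybrid system in insect cells: metallothionein-promoter Gal4–ROR gamma fusion plus Photinus luciferase reporter. Copper sulfate 700 uM final, 20 hr ambient incubation, luminescent detection after 10 min with reagent.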
Large screens that a line does not name were inactive. In the library only some 8.3% were active in any assay of this set; here they are far more common. Unless noted, the call rests on the fitted dose curve; in most records, active means well fitted curve in the direction sought with a large enough effect; inconclusive means small, poorly fitted or top-dose-only effect, or another doubt; inactive means no such curve, though single readings can be large; an effect the other way counts as inactive or inconclusive.

CCCS(=O)(=O)Nc1ccc(Nc2c3ccccc3nc3ccccc23)c(OC)c1	SW480 rereplic 7.31µM (no result: Chronic BCR inh, VP16 counter, RORgamma inh)
COc1cc(OC)cc(C(=O)NNC(=O)CN2C(=O)NC3(CCCC3)C2=O)c1	Chronic BCR inh inconclusive (no result: VP16 counter, RORgamma inh)
COc1ccccc1OCC(=O)N1CCCC(Nc2cccc(F)c2)C1 (centres undefined)	none
O=C(NC1CCN(C(=S)Nc2ccccc2Cl)CC1)C1CCCCC1	none
CC(C)OC(=O)c1c(-c2ccc(C(C)C)cc2)csc1NC(=O)C1CCCO1 (centres undefined)	MCF10A rerep 18µM
COc1ccccc1NC(=O)CSc1n[nH]c(-c2ccccn2)n1	SW480 rereplic inconclusive, VP16 counter 5.01µM, RORgamma inh 6.31µM
Cn1c(SCC(=O)Nc2ccccc2)nc2c([nH]c3ccccc32)c1=O	MCF10A rerep 18µM, Chronic BCR inh inconclusive, VP16 counter 13µM, RORgamma inh inconclusive
Cc1c(C(=O)O)[nH]c2c1C(=O)CC(c1ccccc1)C2 (centres undefined)	none
CC(C)c1ccc2[nH]c3c(c2c1)CCC/C3=N\NC(=O)c1ccncc1	Chronic BCR inh inconclusive, VP16 counter 5µM, RORgamma inh 0.89µM
C=CCNC(=O)c1ccccc1NC(=O)C1CCN(S(=O)(=O)c2ccc(SC)cc2)CC1	none
Nc1ncnc(N2CCc3ccccc32)c1[N+](=O)[O-]	Chronic BCR inh inconclusive
Brc1ccccc1-c1nnc(SCc2nc3ccccc3s2)o1	MCF10A rerep 9.2µM, Chronic BCR inh inconclusive
Cc1ccc2nc(N(CCCN(C)C)C(=O)c3ccc(S(=O)(=O)N4CCCCCC4)cc3)sc2c1	Chronic BCR inh inconclusive, SW480 rereplic inconclusive, VP16 counter inconclusive, RORgamma inh 11.2µM
COc1ccc(C)cc1NC(=O)CCCNC(=O)Cn1cnc2sc(C)c(C)c2c1=O	none
Cc1ccccc1OCCn1c(=S)[nH]c2c(N)ncnc21	RORgamma inh inconclusive
CCOc1cccc(/C=N/Nc2ccc(S(=O)(=O)N(CC)CC)cn2)c1O	MCF10A rerep 5.2µM, Chronic BCR inh inconclusive, SW480 rereplic inconclusive, VP16 counter 3.2µM, RORgamma inh 1µM
O=C(NCc1cccnc1)c1nc(-c2ccc(C(F)(F)F)cc2)no1	VP16 counter 3.16µM, RORgamma inh inconclusive
CC(C)(C)OC(=O)N1CCNc2ccccc2C1	VP16 counter inconclusive, RORgamma inh 4µM
Cc1ccc(OCCNc2ccc(S(=O)(=O)N3CCCC3)cn2)cc1	SW480 rereplic 21µM (no result: VP16 counter, RORgamma inh)
COc1cccc(OC)c1C(=O)Nc1nc2cc3c(cc2s1)OCO3	none
Cc1cc2ccccn2c1C(=O)Nc1cccc(Cl)c1	VP16 counter inconclusive
COc1ccc(-c2nnc(NC(=O)c3cc(Cl)ccc3Cl)o2)cc1	MCF10A rerep inconclusive, Chronic BCR inh inconclusive, VP16 counter 1.4µM, RORgamma inh 1.1µM
Cn1c(N)c(C(C[N+](=O)[O-])c2ccccc2Cl)c(=O)n(C)c1=O (centres undefined)	MCF10A rerep inconclusive, SW480 rereplic inconclusive (no result: Chronic BCR inh, VP16 counter, RORgamma inh)
COc1cc(NC(=S)Nc2cccc(C)n2)cc(OC)c1OC	VP16 counter 8.9µM, RORgamma inh 2.5µM
CN1CCN(C(=S)NC(=O)c2ccccc2Br)CC1	VP16 counter 11µM, RORgamma inh 7.1µM
CCOc1ccc(NC(=O)CSC2=Nc3ccccc3C3=NC(CCC(=O)NCc4ccccc4)C(=O)N23)cc1 (centres undefined)	none (no result: MCF10A rerep, SW480 rereplic, VP16 counter, Giardia kill, RORgamma inh)
Cc1c(C)c(C)c(S(=O)(=O)N2CCNCC2)c(C)c1C	none
CC(C)(C)C(=O)CSc1nc2c(c(-c3cccs3)c1C#N)CCC2	MCF10A rerep 4.11µM, SW480 rereplic inconclusive, RORgamma inh inconclusive
